# MT1-MMP txn act – MT1-MMP promoter reporter activation – cell-based, luciferase luminescence, primary screen; AID 750, 2007; 86,000 compounds, 0.16% hits; HT1080 MT1-MMP promoter luciferase reporter, overnight; hits give high values; activation factor at 10 µM;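 active = activation factor of at least 2 for MT1-MMP transcription at 10 µM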
# ERa SRC1 pot – enhancers of ERα–SRC-1 coactivator binding, primary screen, biochemical, TR-FRET, ERα LBD, low estradiol; 86,000 compounds, 1.3% hits; TR-FRET ERalpha-LBD/SRC-Cy5 coactivator binding, 2 h; 100 = basal binding, no effect; AID 639, 2007; coactivator binding (% of control), % at 25.6 µM; Estrogen receptor (Homo sapiens), P03372; in the data active = activity above about 200%;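 note: binding measured in presence of low estradiol as agonist stimulus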
# EphB4 ephrin blk – EphB4-ephrin-B2 interaction antagonists, primary screen, biochemical, TNYL-RAW peptide probe, fluorescence polarization. EphB4 LBD / TNYL-RAW-Alexa532 peptide. inhibition, % at 7 µM. 97,000 compounds, 0.15% hits;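 active = inhibition above the screen-wide mean inhibition plus 3 SD, cut at about 15% in these data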
# Calb biofilm kill – clotrimazole potentiators killing Candida biofilms, primary screen, with clotrimazole, Alamar Blue; C. albicans biofilm + clotrimazole; inhibition, % at 6 µM; 85,000 compounds, 0.14% hits;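 active = inhibition above 20%; inactive = inhibition below 20%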;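 note: preformed 24 hr biofilms exposed to compound for 48 hr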
# ERa SRC1 inh – ERα–SRC-1 coactivator interaction inhibitors, primary screen, biochemical, TR-FRET, ERα LBD, estradiol-bound | Estrogen receptor (Homo sapiens), P03372 | TR-FRET ER-alpha LBD / SRC-1 peptide | inhibition, % at 25.6 µM | 86,000 compounds, 1.7% hits; in the data active = inhibition above about 50%
# ERb SRC1 inh – inhibitors of ERβ-SRC1 coactivator interaction, primary screen, biochemical, TR-FRET, ERβ LBD, SRC-1 peptide; Estrogen receptor beta (Homo sapiens), Q92731; TR-FRET ER-beta LBD / SRC1-Cy5 peptide binding; receptor agonist-loaded with 1 µM estradiol; inhibition, % at 25.6 µM; 86,000 compounds, 1.3% hits;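 active = compounds whose percent inhibition of the receptor-coactivator binding signal exceeds about 50% in the single-dose screen, limit read from the data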
# A number is an active result; 0 = inactive; - = not tested or not shown; [ ] = another dose, or the depositor's remark. A selection: hits, their analogues and other compounds. The true share with any hit is near 3.2%.
SMILES,MT1-MMP txn act,ERa SRC1 pot,EphB4 ephrin blk,Calb biofilm kill,ERa SRC1 inh,ERb SRC1 inh
COc1ccc(-n2c(SCC(=O)N3CCCC3)nc3c([nH]c4ccccc43)c2=O)cc1,0,0,-,0,87,60[fluorescence artefact?]
COC(=O)c1ccc(C(NC(=O)OCc2ccccc2)/C(I)=C/[C@@H](C)C(=O)O)cc1 (stereo partly drawn),0,-,-,-,-,-
Cc1cc(C(=O)CSc2nc3ccccc3n2CCC#N)c(C)n1Cc1cccs1,0,273.1,0,0,0,0
O=C(CN1CCN(c2ccc(Cl)cc2)CC1)Nc1ccc(F)c(F)c1,0,0,0,0,0,0
Cc1ccc(C(=O)C2CCN(CC(=O)NC3CCCCC3)CC2)cc1,0,0,0,0,0,0
COc1cc(NC(=O)CSc2nnnn2-c2ccccc2)cc(OC)c1OC,0,229[fluorescence artefact?],0,0,0,0
CCC12CCCN3CCC4(C(=C(C(=O)OC)C1)Nc1ccccc14)C32 (stereo not drawn),0,0,0,0,0,0
CCOc1c(C(N)=O)c(-c2ccccc2)c2c(=O)[nH]c3ccccc3n12,0,0,0,0,82[fluorescence artefact?],61
CC12CC3CC(C)(C1)CC(C(=O)Nc1nn[nH]n1)(C3)C2,0,226,-,0,0,0
CC1CCN(CCCNC(=O)c2ccc(CS(=O)(=O)Cc3ccccc3F)o2)CC1,0,0,0,0,0,0
Nc1ccc(-n2c(N)c(C(=O)NCc3ccc4c(c3)OCO4)c3nc4ccccc4nc32)cc1,0,0,0,0,79.5[fluorescence artefact?],0
Cc1csc2ncc(C(=O)N3c4ccccc4CC3C)c(=O)n12 (stereo not drawn),-,0,0,0,0,87.3
O=C(NCCCN1CCCC1)c1ccc(CS(=O)(=O)c2ccc(Br)cc2)o1,0,0,0,0,0,0
COc1ccccc1NC(=O)Oc1ccc(NC(=O)c2ccco2)cc1,0,0,0,0,59.5[fluorescence artefact?],66.4[fluorescence artefact?]
N#CC1=C(N)OC2=C(CCC/C2=C/c2ccoc2)C1c1ccoc1 (stereo not drawn),0,0,0,0,74,73[fluorescence artefact?]
CNc1nc(SCc2ccccc2Cl)nc2c1CCCC2,-,-,0,-,-,-
FC(F)(F)c1cnc(Nc2ccc(N3CCOCC3)cc2)c(Cl)c1,0,0,0,0,63.1[fluorescence artefact?],86.2[fluorescence artefact?]
O=C(CSc1nc2c([nH]c3ccccc32)c(=O)n1-c1ccccc1)N1CCOCC1,0,0,-,0,0,0
Cc1ccc(-c2nnc3n2N=C(c2ccccc2Br)CS3)cc1,0,0,0,0,0,0
Cc1ccc(OCC(=O)c2c(O)c3ccccc3oc2=O)cc1C,0,0,0,0,0,0
O=C1Nc2cc3c(cc2Sc2ccccc21)OCCO3,0,234[fluorescence artefact?],0,0,0,0
O=C(Nc1ccc(Cn2nnc3ccccc32)cc1)c1ccco1,0,0,0,0,0,0
COc1ccc(N2CCCCn3c2nc2c3c(=O)n(C)c(=O)n2C)cc1,0,0,0,0,0,0
O=C(Oc1cccc(-n2cnnn2)c1)c1sc2ccccc2c1Cl,0,245.7,0,0,0,0
O=c1c2ccccc2nc(CSc2nnnn2-c2ccccc2)n1-c1ccccc1Cl,0,0,0,-,78[fluorescence artefact?],59[fluorescence artefact?]
SMILES,MT1-MMP txn act,ERa SRC1 pot,EphB4 ephrin blk,Calb biofilm kill,ERa SRC1 inh,ERb SRC1 inh
CCCn1c(NCc2c[nH]c3ccccc23)nc2ccccc21,0,0,0,0,0,0
C=CCc1c(C)c(C#N)c2nc3ccccc3n2c1N1CCN(C)CC1,0,0,-,0,0,0
COc1cc(NC(=O)CN2C(=O)c3ccccc3S2(=O)=O)c(OC)cc1Cl,0,0,0,0,0,0
COc1cccc(Cn2c(NCc3ccco3)nc3c2c(=O)n(C)c(=O)n3C)c1,0,0,-,0,0,0
Fc1ccccc1N1CCN(Cc2nc(-c3ccc(Cl)cc3Cl)no2)CC1,0,0,0,0,0,0
N#CC(c1nc2ccccc2nc1N1CCCCC1)S(=O)(=O)c1ccc(Cl)cc1 (stereo not drawn),0,231[fluorescence artefact?],-,0,0,0
CC12CC3(C)CC(C)(C1)CC(C(=O)Nc1nn[nH]n1)(C2)C3,0,0,0,0,0,0
CCn1c(C)nc2cc(-c3nnc(-c4c(-c5ccccc5)noc4C)o3)ccc21,0,373[fluorescence artefact?],0,0,0,0
